Results: the supplement of paper PMC11732987, “Enantioselective OTUD7B fragment discovery through chemoproteomics screening and high-throughput optimisation” (Communications Chemistry, 2025)

Key:
Experiment in all cases: log2 ratio of Biotin-Ahx-Ub-VS probe labelling (fragment/DMSO); higher = less target engagement (more negative = stronger competition), active = hit call of the paper (q ≤ 0.05, log2 ratio ≤ -1)
Settings in all cases: compound concentration: 200 uM; treatment time: 3 h
[1] = biological target: USP34 (UniProt Q70CQ2)
Sequence of USP34 (Q70CQ2 whole entry, the tested form may be a part): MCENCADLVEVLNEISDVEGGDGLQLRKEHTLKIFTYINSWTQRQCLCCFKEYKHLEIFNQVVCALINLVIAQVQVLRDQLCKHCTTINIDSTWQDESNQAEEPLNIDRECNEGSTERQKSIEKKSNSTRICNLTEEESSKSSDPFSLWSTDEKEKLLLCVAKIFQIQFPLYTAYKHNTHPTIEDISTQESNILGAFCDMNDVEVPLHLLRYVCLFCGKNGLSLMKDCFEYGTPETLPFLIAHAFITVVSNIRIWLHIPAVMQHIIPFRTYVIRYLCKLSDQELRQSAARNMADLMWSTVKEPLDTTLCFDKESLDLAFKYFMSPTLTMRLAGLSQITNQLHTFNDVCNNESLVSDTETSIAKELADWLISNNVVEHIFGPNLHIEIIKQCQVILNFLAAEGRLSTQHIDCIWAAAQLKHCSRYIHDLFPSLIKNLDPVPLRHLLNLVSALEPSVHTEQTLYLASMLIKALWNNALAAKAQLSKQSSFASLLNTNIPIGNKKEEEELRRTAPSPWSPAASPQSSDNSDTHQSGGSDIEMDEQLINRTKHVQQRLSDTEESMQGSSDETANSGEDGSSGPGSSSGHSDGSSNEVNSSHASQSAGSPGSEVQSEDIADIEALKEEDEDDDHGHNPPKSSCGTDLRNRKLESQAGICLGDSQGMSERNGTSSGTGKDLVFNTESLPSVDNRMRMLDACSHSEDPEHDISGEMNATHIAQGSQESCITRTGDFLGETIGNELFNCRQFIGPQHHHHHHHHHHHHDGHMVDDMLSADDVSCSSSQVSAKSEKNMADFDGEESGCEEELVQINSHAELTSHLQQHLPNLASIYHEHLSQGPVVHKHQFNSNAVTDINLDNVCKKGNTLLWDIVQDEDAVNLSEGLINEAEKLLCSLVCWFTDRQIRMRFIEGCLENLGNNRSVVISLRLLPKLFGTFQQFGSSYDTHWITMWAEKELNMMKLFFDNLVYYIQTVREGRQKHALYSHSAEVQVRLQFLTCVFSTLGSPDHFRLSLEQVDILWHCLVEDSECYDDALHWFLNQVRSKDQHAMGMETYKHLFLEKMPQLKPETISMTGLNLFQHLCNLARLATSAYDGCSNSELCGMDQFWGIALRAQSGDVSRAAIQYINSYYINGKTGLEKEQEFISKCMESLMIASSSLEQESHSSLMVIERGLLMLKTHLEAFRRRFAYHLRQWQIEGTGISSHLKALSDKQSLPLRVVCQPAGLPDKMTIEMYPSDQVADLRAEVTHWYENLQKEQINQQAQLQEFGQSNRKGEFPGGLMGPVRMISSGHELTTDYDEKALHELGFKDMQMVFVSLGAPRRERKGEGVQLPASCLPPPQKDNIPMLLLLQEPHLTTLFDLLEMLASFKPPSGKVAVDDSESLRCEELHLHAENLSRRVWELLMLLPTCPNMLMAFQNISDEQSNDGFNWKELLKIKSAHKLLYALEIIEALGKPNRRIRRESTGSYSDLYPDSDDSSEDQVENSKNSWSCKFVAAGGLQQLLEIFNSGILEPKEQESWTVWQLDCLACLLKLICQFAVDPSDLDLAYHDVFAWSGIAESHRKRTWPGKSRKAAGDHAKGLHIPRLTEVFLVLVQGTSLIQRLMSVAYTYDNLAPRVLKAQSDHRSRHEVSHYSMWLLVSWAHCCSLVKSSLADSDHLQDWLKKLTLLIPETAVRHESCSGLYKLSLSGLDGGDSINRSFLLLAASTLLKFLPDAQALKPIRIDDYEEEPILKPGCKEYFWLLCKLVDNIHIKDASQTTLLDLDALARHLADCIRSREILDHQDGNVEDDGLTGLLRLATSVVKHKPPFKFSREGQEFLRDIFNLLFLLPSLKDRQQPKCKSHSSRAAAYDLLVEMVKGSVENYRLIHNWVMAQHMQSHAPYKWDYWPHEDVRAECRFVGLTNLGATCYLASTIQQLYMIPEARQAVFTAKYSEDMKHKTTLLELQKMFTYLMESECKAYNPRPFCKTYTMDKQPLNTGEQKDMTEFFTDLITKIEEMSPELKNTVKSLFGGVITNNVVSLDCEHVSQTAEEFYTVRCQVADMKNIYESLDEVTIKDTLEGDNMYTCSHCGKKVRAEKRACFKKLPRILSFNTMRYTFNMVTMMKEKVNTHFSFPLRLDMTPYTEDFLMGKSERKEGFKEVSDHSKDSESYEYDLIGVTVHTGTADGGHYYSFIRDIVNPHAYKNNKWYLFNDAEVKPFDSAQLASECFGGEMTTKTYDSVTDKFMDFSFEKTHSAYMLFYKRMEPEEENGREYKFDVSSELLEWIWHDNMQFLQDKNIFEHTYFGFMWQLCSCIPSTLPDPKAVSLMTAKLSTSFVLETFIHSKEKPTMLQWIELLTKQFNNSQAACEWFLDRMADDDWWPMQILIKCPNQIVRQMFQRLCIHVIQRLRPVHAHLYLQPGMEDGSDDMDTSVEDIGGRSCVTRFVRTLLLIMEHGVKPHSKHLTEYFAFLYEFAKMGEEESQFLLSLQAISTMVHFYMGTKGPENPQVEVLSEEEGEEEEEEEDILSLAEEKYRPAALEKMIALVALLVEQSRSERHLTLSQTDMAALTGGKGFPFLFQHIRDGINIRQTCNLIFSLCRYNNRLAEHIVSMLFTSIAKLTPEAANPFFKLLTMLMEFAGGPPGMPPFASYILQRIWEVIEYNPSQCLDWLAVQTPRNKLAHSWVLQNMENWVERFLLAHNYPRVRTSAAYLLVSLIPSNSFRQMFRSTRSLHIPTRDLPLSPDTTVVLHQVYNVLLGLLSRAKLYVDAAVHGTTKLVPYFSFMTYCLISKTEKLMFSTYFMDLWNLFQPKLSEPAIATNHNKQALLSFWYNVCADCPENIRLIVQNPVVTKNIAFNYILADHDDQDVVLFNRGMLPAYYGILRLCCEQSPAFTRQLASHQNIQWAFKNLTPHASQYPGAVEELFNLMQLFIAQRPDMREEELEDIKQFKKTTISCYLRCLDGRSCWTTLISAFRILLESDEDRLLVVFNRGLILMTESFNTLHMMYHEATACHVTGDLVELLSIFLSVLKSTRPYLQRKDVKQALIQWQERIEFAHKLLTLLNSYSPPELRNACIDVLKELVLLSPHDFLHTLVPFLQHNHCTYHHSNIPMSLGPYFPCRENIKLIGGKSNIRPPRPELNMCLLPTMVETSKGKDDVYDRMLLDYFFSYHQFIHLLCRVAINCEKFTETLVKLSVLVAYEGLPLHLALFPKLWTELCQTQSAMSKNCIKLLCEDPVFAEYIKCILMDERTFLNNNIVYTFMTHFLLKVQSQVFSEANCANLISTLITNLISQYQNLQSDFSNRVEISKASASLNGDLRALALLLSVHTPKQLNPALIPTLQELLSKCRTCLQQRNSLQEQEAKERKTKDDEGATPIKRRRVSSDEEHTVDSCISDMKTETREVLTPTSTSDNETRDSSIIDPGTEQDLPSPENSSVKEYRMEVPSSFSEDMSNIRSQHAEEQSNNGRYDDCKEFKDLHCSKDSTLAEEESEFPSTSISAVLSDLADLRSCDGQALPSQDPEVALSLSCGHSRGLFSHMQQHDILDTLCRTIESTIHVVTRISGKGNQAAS
How it was run: (§1)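 The table lists average log2 ratios of fragment over vehicle, from an unpaired t-test on global-median-normalised Spectronaut label-free quantities. Proteins with ≥2 unique peptides were used. Samples were HEK293T lysate (495 µg) treated in triplicate with fragment at 200 µM or vehicle for 3 h, then with Biotin-Ahx-Ub-VS (0.5 µM final) for 1 h, with labelled DUBs NeutrAvidin-enriched and run by diaPASEF LC-MS/MS.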

[2] = biological target: T1, USP36 (UniProt Q9P275)
T1 sequence (whole entry): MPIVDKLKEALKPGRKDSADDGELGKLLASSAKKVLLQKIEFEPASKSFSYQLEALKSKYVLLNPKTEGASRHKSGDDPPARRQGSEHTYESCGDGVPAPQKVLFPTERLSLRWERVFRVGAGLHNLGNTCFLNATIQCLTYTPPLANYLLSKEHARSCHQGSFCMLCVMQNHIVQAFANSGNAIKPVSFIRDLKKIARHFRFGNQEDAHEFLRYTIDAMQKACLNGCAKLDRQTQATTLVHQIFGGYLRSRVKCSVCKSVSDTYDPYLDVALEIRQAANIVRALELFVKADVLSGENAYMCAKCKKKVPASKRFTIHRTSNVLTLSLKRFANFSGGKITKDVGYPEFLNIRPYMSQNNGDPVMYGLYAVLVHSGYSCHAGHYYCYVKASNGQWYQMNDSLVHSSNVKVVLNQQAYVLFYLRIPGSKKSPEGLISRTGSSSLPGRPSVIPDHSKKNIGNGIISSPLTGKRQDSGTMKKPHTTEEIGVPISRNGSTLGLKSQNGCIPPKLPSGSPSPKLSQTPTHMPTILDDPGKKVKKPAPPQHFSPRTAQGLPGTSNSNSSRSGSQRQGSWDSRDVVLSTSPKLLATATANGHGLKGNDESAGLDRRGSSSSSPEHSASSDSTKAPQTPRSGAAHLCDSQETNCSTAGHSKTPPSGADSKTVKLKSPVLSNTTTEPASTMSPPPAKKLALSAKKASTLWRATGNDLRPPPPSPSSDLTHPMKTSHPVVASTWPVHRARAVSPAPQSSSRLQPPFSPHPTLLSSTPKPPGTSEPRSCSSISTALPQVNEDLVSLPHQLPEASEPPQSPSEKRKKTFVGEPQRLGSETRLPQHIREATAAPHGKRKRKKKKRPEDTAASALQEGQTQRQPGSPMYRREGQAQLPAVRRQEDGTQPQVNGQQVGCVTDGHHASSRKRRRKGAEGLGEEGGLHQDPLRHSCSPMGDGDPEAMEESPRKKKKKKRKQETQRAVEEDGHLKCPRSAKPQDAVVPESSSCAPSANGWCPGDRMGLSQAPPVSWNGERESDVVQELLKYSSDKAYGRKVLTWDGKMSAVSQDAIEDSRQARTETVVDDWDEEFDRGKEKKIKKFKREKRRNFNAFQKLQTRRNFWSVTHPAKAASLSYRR
How it was run: as §1

[3] = biological target: T2, USP38 (UniProt Q8NB14)
T2 sequence (whole entry): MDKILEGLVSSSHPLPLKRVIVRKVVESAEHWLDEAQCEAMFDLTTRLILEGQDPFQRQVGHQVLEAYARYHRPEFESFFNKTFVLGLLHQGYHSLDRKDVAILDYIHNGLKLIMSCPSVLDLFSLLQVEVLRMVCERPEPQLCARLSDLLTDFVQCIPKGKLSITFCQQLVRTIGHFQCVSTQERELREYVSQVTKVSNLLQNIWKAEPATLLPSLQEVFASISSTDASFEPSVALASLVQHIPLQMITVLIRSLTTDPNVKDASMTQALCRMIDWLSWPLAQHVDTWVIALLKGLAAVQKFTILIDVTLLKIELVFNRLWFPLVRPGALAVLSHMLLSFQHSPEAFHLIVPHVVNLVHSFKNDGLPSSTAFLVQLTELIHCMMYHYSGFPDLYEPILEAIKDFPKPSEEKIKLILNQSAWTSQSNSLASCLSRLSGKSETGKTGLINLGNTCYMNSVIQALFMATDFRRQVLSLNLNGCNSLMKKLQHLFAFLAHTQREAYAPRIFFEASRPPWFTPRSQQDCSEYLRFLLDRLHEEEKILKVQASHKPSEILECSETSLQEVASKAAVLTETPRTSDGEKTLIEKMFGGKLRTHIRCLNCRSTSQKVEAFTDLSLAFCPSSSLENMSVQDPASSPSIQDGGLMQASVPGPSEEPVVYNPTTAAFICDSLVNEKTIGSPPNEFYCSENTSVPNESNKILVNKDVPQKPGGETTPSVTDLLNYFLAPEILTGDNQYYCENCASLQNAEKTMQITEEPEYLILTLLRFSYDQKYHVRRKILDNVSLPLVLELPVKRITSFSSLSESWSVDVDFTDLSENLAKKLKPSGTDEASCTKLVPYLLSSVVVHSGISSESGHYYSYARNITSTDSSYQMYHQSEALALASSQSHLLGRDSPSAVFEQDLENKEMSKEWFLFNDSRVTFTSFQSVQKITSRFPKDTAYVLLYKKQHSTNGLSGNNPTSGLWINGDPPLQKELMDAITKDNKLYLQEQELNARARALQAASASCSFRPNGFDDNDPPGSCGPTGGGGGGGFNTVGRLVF
How it was run: as §1

[4] = biological target: T3, USP39 (UniProt Q53GS9)
T3 sequence (whole entry): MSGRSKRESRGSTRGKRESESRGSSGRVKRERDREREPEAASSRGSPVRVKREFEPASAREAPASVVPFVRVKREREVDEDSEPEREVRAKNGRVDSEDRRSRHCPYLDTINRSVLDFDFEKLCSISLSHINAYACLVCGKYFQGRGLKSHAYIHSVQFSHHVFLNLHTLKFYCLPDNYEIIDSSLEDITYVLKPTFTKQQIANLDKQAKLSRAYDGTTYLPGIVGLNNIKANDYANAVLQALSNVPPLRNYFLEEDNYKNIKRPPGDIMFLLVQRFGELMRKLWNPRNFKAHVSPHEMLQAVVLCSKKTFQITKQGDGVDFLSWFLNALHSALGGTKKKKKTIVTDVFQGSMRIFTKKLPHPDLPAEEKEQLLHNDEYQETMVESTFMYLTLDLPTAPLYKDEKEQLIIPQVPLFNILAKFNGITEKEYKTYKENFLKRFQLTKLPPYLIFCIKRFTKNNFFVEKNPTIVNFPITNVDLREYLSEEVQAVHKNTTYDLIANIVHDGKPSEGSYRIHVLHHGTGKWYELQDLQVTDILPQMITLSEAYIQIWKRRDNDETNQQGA
How it was run: as §1

[5] = biological target: T4, USP4 (UniProt Q13107)
T4 sequence (whole entry): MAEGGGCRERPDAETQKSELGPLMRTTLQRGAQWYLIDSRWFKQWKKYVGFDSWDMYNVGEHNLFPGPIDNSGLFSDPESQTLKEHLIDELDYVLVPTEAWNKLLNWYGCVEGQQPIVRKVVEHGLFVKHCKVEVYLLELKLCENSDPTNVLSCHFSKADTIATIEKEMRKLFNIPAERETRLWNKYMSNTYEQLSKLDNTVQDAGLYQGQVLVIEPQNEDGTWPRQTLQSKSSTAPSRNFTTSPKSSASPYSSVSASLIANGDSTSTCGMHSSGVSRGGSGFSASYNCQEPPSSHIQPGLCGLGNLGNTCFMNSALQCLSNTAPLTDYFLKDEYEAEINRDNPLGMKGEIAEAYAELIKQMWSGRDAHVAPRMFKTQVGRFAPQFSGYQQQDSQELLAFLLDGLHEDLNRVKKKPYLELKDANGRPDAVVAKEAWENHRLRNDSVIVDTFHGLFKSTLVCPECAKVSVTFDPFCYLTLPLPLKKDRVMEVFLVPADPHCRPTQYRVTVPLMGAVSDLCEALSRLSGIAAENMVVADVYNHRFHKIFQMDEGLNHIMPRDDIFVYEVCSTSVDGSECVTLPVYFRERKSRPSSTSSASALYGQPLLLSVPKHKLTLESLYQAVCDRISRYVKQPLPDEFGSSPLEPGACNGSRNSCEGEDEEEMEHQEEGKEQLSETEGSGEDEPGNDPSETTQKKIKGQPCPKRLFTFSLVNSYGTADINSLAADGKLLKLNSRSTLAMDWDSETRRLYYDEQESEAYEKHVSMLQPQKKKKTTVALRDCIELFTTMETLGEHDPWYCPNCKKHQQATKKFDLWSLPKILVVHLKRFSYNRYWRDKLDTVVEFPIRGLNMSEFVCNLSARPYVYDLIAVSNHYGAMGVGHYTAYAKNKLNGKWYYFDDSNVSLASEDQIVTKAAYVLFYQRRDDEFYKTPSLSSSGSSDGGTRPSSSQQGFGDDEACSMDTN
How it was run: as §1

Measured: log2 ratio of Biotin-Ahx-Ub-VS probe labelling

CN(C)C(=O)c1ccc(NC(=O)CCl)cc1
inactive: [1] -0.218 | [2] 0.00972 | [3] -0.0389 | [4] 0.0586 | [5] -0.323
